The values that follow come from PubChem BioAssay AID485297 (National Center for Advancing Translational Sciences (NCATS), 2010).

SMILES strings stand for the structures. The campaign covered roughly 320,000 compounds. About 9,100 (2.8%) were called active. Roughly 3% stayed inconclusive and do not appear here. Calls follow the shape of the dose curve; as a rule, active = well fitted activation curve with a large enough effect; inconclusive = small, poorly fitted or top-dose-only effect; inactive = no such curve, though single readings can be large or run the other way. The entries come from a sample that favours actives as a whole.
Potency is read from the fitted curve at half-maximal effect.

A short description of the assay: qHTS Assay for Rab9 Promoter Activators. Also: nearly all actives have a fitted effect of over 60% in size. As to activation, negative = inhibition: % of control where 0% means no effect. As to conditions: Huh7 Rab9 promoter-luciferase reporter, luminescence, 24 h; series mostly up to 9.22 µM; activation, negative = inhibition: at the top concentration. The procedure, abridged:
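Cells were plated at 1500 per well in reduced-serum medium with 10% FBS and left 2 h. Compound in DMSO was then added for 24 h at 37 °C. Reporter signal was read by luminescence after 10 min with luciferase detection reagent.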
On the technique in general: qHTS replaces the single test concentration by a dilution series.
Regarding `COc1ccc(S(=O)(=O)N2CCN(CC(=O)N3c4ccccc4CC3C)CC2)cc1OC` (centres undefined), the “activation, negative = inhibition” value was -4.56% (inactive).

Consider `O=C(CNc1ccccc1N1CCCC1=O)Nc1cc(Cl)ccc1-n1cncn1`, for which the “activation, negative = inhibition” value is -4.84% (inactive).

In the case of `O=C(Nc1cc(C(F)(F)F)ccc1Cl)c1cc2nc3c(c(C(F)(F)F)n2n1)CCCC3`, the Potency is 1.78 µM (active). `Cc1cccc(OCCC(=O)OCc2csc(CC(=O)Nc3ccccc3C)n2)c1`: the “activation, negative = inhibition” value is -2.11% (inactive). For `Cc1nn(CC(=O)Nc2nc3ccccc3s2)c(C)c1[N+](=O)[O-]`, the “activation, negative = inhibition” value was -6.26% (inactive). Turning to `Cc1cc(OCc2cc(C(=O)NCc3cc(C(C)C)no3)no2)cc(C)c1Cl`, the Potency is 1 µM (active).

As to `CCOC(=O)c1sc(NC(=O)C2CSC3(C)CCC(=O)N23)nc1C` (centres undefined), the “activation, negative = inhibition” value is -6.76% (inactive). As to `O=C(c1ccc(Cl)nc1)N1CCN(S(=O)(=O)c2ccc3c(c2)OCCO3)CC1`, the “activation, negative = inhibition” value was 1.05% (inactive). Regarding `COc1ccc(-c2csc(Nc3ccccn3)n2)cc1`, the Potency is 0.282 µM (active). Take `COc1cc(SC)ccc1C(=O)Nc1cc(C)ccn1`: the Potency was 3.55 µM (active). As to `CN1CCN(S(=O)(=O)c2ccc(NC(=S)NC(=O)C3CC3)cc2)CC1`, the “activation, negative = inhibition” value was 2.23% (inactive). In the case of `Cc1ccccc1N1CCN(C2CCCN(C(=O)c3cn4c(C)cccc4n3)C2)CC1` (centres undefined), the “activation, negative = inhibition” value is 0.145% (inactive). As for `Cc1c([N+](=O)[O-])c(N)nn1C`, the “activation, negative = inhibition” value is -0.146% (inactive).

Take `Cc1ccc2c(CN3CCN(S(=O)(=O)c4ccccc4C(F)(F)F)CC3)cc(=O)oc2c1`: the “activation, negative = inhibition” value is -8.96% (inactive). Consider `O=S(=O)(NCCc1ccccn1)c1cc(Cl)cc(Cl)c1O`, for which the “activation, negative = inhibition” value was 7.45% (inactive). In the case of `CN(CC(=O)NCC(c1ccccc1)N1CCCC1)S(=O)(=O)c1ccc(Cl)cc1` (centres undefined), the “activation, negative = inhibition” value was -1.75% (inactive). Still for that read-out and setting: then `N/C(=N\OC(=O)/C=C/c1ccccc1)c1ccc(Br)cc1`, with 3.85% (inactive).

With `C[C@H](NC(=O)c1ccccc1Cl)C(=O)OCC(=O)N1CCN(c2ccccc2)CC1`, the “activation, negative = inhibition” value was 2.66% (inactive).

Turning to `Cc1nc2cc(-c3ccc(F)cc3)nn2c(N2CCOCC2)c1C`, the “activation, negative = inhibition” value was 3.71% (inactive). Consider `CCOC(=O)c1cc(C(C)C)sc1NC(=O)COC(=O)c1nccnc1N`, for which the “activation, negative = inhibition” value was -5.34% (inactive). For `c1ccc(-c2noc(-c3cccs3)n2)nc1`, the Potency was 0.355 µM (active). For `COc1ccc(C(=O)CSc2nnnn2C)c(OC)c1`, the “activation, negative = inhibition” value was -1.76% (inactive).

For `O=C(Nc1cccc(F)c1)NC1CCCc2ccccc21` (centres undefined), the “activation, negative = inhibition” value is 1.16% (inactive).

Consider `O=C(Nc1nnc(-c2ccccc2F)s1)c1ccccc1F`, for which the Potency was 0.708 µM (active).

Consider `O=C(CN1CCN(S(=O)(=O)c2ccc(Cl)s2)CC1)N1CCCCC1`, for which the “activation, negative = inhibition” value is 1.18% (inactive). On the same count and under the same terms, with `Cn1c(CC(=O)Nc2ccccc2)nnc1SCC(=O)c1ccccc1` the figure was -11.8% (inactive). Consider `CCC(C)N1C(=O)S/C(=C/c2ccc(Sc3nc4ccccc4[nH]3)o2)C1=O` (centres undefined), for which the “activation, negative = inhibition” value was 1.73% (inactive). Same read-out and setting: then `N#Cc1ccccc1S(=O)(=O)N1CCN(Cc2c(O)ccc3ccccc23)CC1`, with -3.22% (inactive).

Regarding `COc1ccc(C(=O)NCc2ccc(Cl)cc2)cc1S(=O)(=O)N1CCCC1`, the “activation, negative = inhibition” value is -4.13% (inactive).

Consider `O=C(CCc1ccccc1)Nc1cccc(-c2nnc(-c3ccco3)o2)c1`, for which the “activation, negative = inhibition” value is 2.91% (inactive). The same measure, in the same setting: then `N#CCC(=O)Nc1ccc(C(=O)OCC(=O)Nc2sc3c(c2C#N)CCCC3)cc1`, with -8.12% (inactive). Consider `Cc1ccc(OCc2nc3ccccc3n2C)cc1`, for which the Potency is 1.78 µM (active). Turning to `COc1ccccc1C(=O)NCC(=O)NCCSc1ccc(Br)cc1`, the “activation, negative = inhibition” value was 3.4% (inactive). On the same count and under the same terms, with `CC(C)(C)n1ncc2c(=O)n(Cc3c(Cl)cccc3Br)cnc21` the figure was -2.66% (inactive). Same read-out and setting: then `COc1ccc(-c2noc(CN(C)S(=O)(=O)c3ccc(C)cc3)n2)cc1`, with 8.74% (inactive).

As for `CC(=O)Cn1ncc(N2CCOCC2)c(Br)c1=O`, the “activation, negative = inhibition” value was -3.1% (inactive). Turning to `CCOc1ccc(N/C=C/C(=O)c2cc(OC)c(OC)c(OC)c2)cc1`, the “activation, negative = inhibition” value was 0.529% (inactive).

Take `CC(C)(C)NC(=O)CSC(=Nc1ccccc1F)NC#N`: the Potency was 3.98 µM (active). For `CC(C)c1ccc(C(=O)NCCCc2ccccc2)cc1`, the Potency is 3.16 µM (active).

As for `C/C=C\C=C\C(=O)N1CC2(CC(c3cccc(NC(=O)/C(C)=C\C)c3)=NO2)C[C@H]1C(N)=O` (some centres undefined), the “activation, negative = inhibition” value was -10.8% (inactive). Same read-out and setting: then `CC(=O)Oc1cccc(C(=O)Nc2ccccc2NC(=O)c2cccc(OC(C)=O)c2)c1`, with -3.88% (inactive); and `Cc1nnc(NC(=O)c2ccc3nccnc3c2)s1`, with 25% (inactive).

On to `C=CCNc1nc(N)c(C(=C(C#N)C#N)c2ccccc2)s1`, for which the “activation, negative = inhibition” value is -0.832% (inactive). In the case of `COc1ccc(Cl)cc1C(=O)OCC(=O)NCc1cccs1`, the “activation, negative = inhibition” value is 2.82% (inactive). Take `Cc1ccc(NC(=O)CN(C)C(=O)c2cccc(S(=O)(=O)N3CCCC3)c2)cc1`: the “activation, negative = inhibition” value was 1.79% (inactive). Take `COc1ccc(CNc2nccs2)cc1`: the “activation, negative = inhibition” value was 22.9% (inactive). Consider `CC(C)Cc1nnc(NC(=O)CCc2ccccc2)s1`, for which the “activation, negative = inhibition” value was 4.03% (inactive).

Take `S=C(NNC(=S)NC1CC2CCC1C2)NC1CC2C=CC1C2` (centres undefined): the “activation, negative = inhibition” value was -0.185% (inactive).

For the compound `COc1ccc(C(=O)OCC(=O)N2CC(=O)Nc3ccccc32)cc1Br`, the “activation, negative = inhibition” value was -0.57% (inactive). As to `N#Cc1c(NC(=O)C2CC(Cl)=CCC2C(=O)O)sc2c1CCCCC2` (centres undefined), the “activation, negative = inhibition” value is 0.959% (inactive). Same read-out and setting: then `CC(=O)Nc1ccc(-c2csc(NC=C3C(=O)OC(C)(C)OC3=O)n2)cc1`, with 25.5% (inactive); and `Cc1cccc(NC(=S)NCCc2ccc(Cl)cc2)c1C`, with -1.92% (inactive). Take `O=C(c1ccco1)N1CCN(C(=O)c2cc(-c3ccccc3F)no2)CC1`: the “activation, negative = inhibition” value is 26.7% (inactive). On to `O=C(Nc1ccon1)c1sc2ccccc2c1Cl`, for which the Potency was 3.16 µM (active). As to `O=C(NCCc1ccc(F)cc1)c1ccc2nccnc2c1`, the Potency is 1.12 µM (active). As to `CCn1c(SCC(=O)Nc2nccs2)nnc1-c1ccncc1`, the “activation, negative = inhibition” value was -6.47% (inactive).

In the case of `c1ccc2c(c1)CSc1sccc1C2=C1CCNCC1`, the “activation, negative = inhibition” value is -7.46% (inactive). `COc1ccc([C@H]2CC(=O)C=C(c3ccc(C)cc3)C2)cc1`: the “activation, negative = inhibition” value was -4.22% (inactive). On to `CCOC(=O)C1(Cc2ccccc2C)CCCN(C(=O)CCc2c(C)noc2C)C1` (centres undefined), for which the “activation, negative = inhibition” value was 0.805% (inactive).

Consider `Cc1cccc(C)c1OCCN1CCOCC1`, for which the “activation, negative = inhibition” value is 1.22% (inactive). Regarding `C/C(=N\Nc1cccc(C(=O)O)c1)c1ccc2c(c1)Nc1ccccc1S2`, the Potency was 3.16 µM (active). With `CC(=O)NCc1ccc(-c2csc(NC(=O)CCCc3nc4ccccc4c(=O)[nH]3)n2)cc1`, the “activation, negative = inhibition” value was -4.83% (inactive).

As for `O=C(Nc1cc(C(F)(F)F)ccc1Cl)c1cc(C2CC2)on1`, the “activation, negative = inhibition” value is -1.69% (inactive).

In the case of `CCOc1ccc(/C(O)=C2\C(=O)C(=O)N(c3ccc(OC)cc3)C2c2ccccc2[N+](=O)[O-])cc1` (centres undefined), the Potency was 0.398 µM (active).

Consider `Cn1c2cc(B(O)O)sc2c2cnn(Cc3ccccc3F)c(=O)c21`, for which the “activation, negative = inhibition” value is -3.22% (inactive). Take `NC(=O)C1CCN(C(=O)c2ccc(F)c(S(=O)(=O)N3CCOCC3)c2)CC1`: the “activation, negative = inhibition” value was 0.968% (inactive). As to `Cc1ccccc1Nc1nc(-c2cccnc2)cs1`, the Potency was 2 µM (active). In the case of `Cc1cc(NS(=O)(=O)c2ccc(NC(=O)c3cccnc3)cc2)nc(C)n1`, the “activation, negative = inhibition” value is -0.278% (inactive).

Regarding `CCOc1ccc2oc(C(=O)N(CC)CC(=O)Nc3ccc(NC(C)=O)cc3)c(C)c2c1`, the “activation, negative = inhibition” value is -1.55% (inactive).
